From PubChem BioAssay AID1347076 (National Center for Advancing Translational Sciences (NCATS), 2019)
Among all 400,000 compounds or so, about 13,000 (3.2%) were called active. Inconclusive results (about 18%) are left out. Many of the other results were omitted from the sample, so actives are more common in it than they were. A number with no mark means an inactive call. Calls come from the whole dose curve; as a rule, active = well fitted cell-killing curve with a large enough effect; inconclusive = small, poorly fitted or top-dose-only effect, or effect the other way; inactive = flat fitted curve, though single readings scatter.

assay: qHTS assay for MDR1-selective chemotherapeutics: Primary screen using the drug-selected MDR subline cells KB-V1; conditions: KB-V1 MDR cells viability, CellTiter-Glo, 72 h; series mostly up to 46.1 µM; activity change, negative = cytotoxicity: at the top concentration; note: nearly all actives have a fitted effect of over 60% in size
In short: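 Following 72 h at 37 degrees C with compound, KB-V1 cell viability was read by CellTiter-Glo luminescence, medium being phenol-red-free DMEM plus 10% FBS; concentration-response parameters came from normalized, curve-fitted qHTS data.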
% is set by controls: 0 for no effect and ±100 for the full control effect; potency is the fitted concentration of half-maximal effect.

In order of falling “activity change, negative = cytotoxicity” value:
1. O=[N+]([O-])c1cc(C(F)(F)F)ccc1NN=C1CCCC1  28.7%
2. CC(C)n1ncc2c(C(=O)NCc3ccccc3CN(C)C)cc(C3CC3)nc21  28.4%
3. CCc1nnc(NC(=O)c2ccco2)s1  27.7%
4. CCOC(=O)C1CCC(CN(Cc2ccc(OC)cc2)S(=O)(=O)c2ccc(F)c(C(=O)Nc3cc(C)ccc3C)c2)CC1 (stereo unspecified)  22.9%
5. CCCCN1C(=O)C(CC(=O)NCc2cccs2)CC(C(=O)N2CCOCC2)=C1C (stereo unspecified)  21.1%
6. O=C(COC(=O)CCc1c[nH]c2ccccc12)Nc1cccc(Cl)c1  19.9%
7. Brc1ccccc1/C=N/Nc1nc2ccccc2o1  16.2%
8. CC(C)Oc1ccc(CCc2nnc(SCC(=O)O)n2-c2ccccc2)cc1  13.3%
9. CCS(=O)(=O)Nc1cc(C(=O)OC)ccc1C(=O)OC  12.8%
10. Clc1cccc(Cc2c(-c3cccc(Cl)c3)nc3ccc(Cl)cn23)c1  12%
11. COc1ccccc1CNC(=O)c1cc(=O)c2ccccc2o1  11.7%
12. CC1CCC2(CC1)NC(=O)N(CC(=O)NCc1ccco1)C2=O (stereo unspecified)  11.2%
13. CCCCN1CC(C)(C)[C@H](CC(=O)Nc2ccc(Br)cc2)C1=O  9.65%
14. C[C@@H]1CN([C@@H](C)CO)C(=O)CCCn2cc(nn2)CO[C@H]1CN(C)S(=O)(=O)c1ccc(-n2cccn2)cc1  9.14%
15. Cc1ccc(C(=O)NC2CCN(C(=O)N3CCOCC3)CC2)cc1  7.22%
16. O=C(Nc1ccc2c(c1)OCCO2)C(C1CC1)N1CCC(Cc2ccccc2)CC1 (stereo unspecified)  6.42%
17. Nc1nc2c(ncn2[C@@H]2O[C@H](CNCc3ccc(OCCCN4CCOCC4)cc3)[C@@H](O)[C@H]2O)c(=O)[nH]1  6.4%
18. Nc1cccc(-c2cncc(N3CCN(Cc4ccccn4)CC3)n2)c1  6.36%
19. CCCCNC(=O)CSc1nc2ccc(NC(=O)CSc3nnc(N)s3)cc2s1  6.17%
20. CCOc1ccc(C(=O)NCC(=O)N2CCN(c3ccc(C(F)(F)F)cn3)CC2)cc1  5.85%
21. CN(C)CCCOc1ccc(-c2ccc3nccn3c2)cn1  5.43%
22. O=C(NCc1ccccn1)C1CCN(S(=O)(=O)c2ccc(Br)cc2)CC1  5.38%
23. C/C=C/C(=O)Nc1ccc(N2CCN(c3ccc(C(F)(F)F)cn3)CC2)nc1  4%
24. C[C@H]1CN([C@@H](C)CO)C(=O)c2cc(-c3cccc(F)c3)cnc2O[C@@H]1CN(C)S(C)(=O)=O  3.71%
25. CCn1nccc1C(=O)Nc1ccc(Cl)c(Cl)c1  3.02%
26. Cc1cccc2c1-c1sc(C(=O)Nc3ccc(F)cc3F)cc1CO2  2.92%
27. COc1ccc(N2c3ccccc3CN(Cc3ccccc3)[C@@H](C)[C@H]2Cc2ccc(-c3ccccc3)cc2)cc1  2.89%
28. Cc1ccc(CSc2ccc(S(=O)(=O)N3CCCCC3)cn2)cc1  2.58%
29. O=C(CCC1CCCC1)N=C1SC2CS(=O)(=O)CC2N1Cc1ccccc1 (stereo unspecified)  2.21%
30. O=C(c1ccccc1)N1N=C(c2ccccc2O)CC1c1ccc(Br)cc1 (stereo unspecified)  2.17%
31. O=C1NC[C@H](CCCCN2C[C@H](Cc3ccccc3)N(Cc3ccccc3)C(=O)C2=O)N(CCc2ccc(O)cc2)C1=O  1.62%
32. CCOc1ccc(Nc2nc3c(S(=O)(=O)c4cccc(Cl)c4)nnn3c3ccsc23)cc1  1.29%
33. CC(OC(=O)c1ccc([N+](=O)[O-])cc1)C(=O)NCC1CCCCC1 (stereo unspecified)  1.1%
34. Nc1ncnc2c1ncn2[C@@H]1O[C@H](C(=O)N2CCCN(Cc3ccccc3F)CC2)[C@@H](O)[C@H]1O  0.685%
35. CC1CCN(c2nc3ccc(C(=O)N4CCN(c5ccccc5)CC4)cc3s2)CC1  0.418%
36. O=C(Nc1ccccc1F)c1ccc(Cn2cc(Br)cn2)cc1  0.173%
37. O=C(CSc1nnc(-c2ccncc2)n1-c1ccccc1)Nc1ccc(Cl)c(Cl)c1  0.115%
38. COC(=O)N(C)C[C@@H]1OCc2cnnn2CCCC(=O)N([C@@H](C)CO)C[C@@H]1C  0.072%
39. O=C(NCc1ccccc1)C1c2ccccc2OCC(=O)N1CCCN1CCOCC1 (stereo unspecified)  0%
40. CCOC(=O)c1ccc(NC(=O)C2CC(=O)NC(=Nc3ccc(C)c(C)c3)S2)cc1 (stereo unspecified)  0%
41. COc1ccc(S(=O)(=O)N2CCN(CC(=O)N3CCNC3=O)CC2)cc1OC  0%
42. O=C(c1ccc(Cn2cc([N+](=O)[O-])cn2)o1)N1CCCC1  -1.32%
43. O=C(c1cc(=O)c2ccccc2o1)N1CCN(c2ccccc2)CC1  -1.8%
44. O=C(N=C1SC2CS(=O)(=O)CC2N1Cc1ccccc1)c1ccccc1 (stereo unspecified)  -2.4%
45. COc1ccc(C2=NN(C(C)=O)C(c3ccccc3)C2)cc1 (stereo unspecified)  -2.5%
46. O=C(c1ccc(Oc2ccc(Cl)cc2)c([N+](=O)[O-])c1)N1CCCC1  -2.56%
47. CN(Cc1ccc(C(F)(F)F)cc1)C(=O)[C@H]1O[C@@H](n2cnc3c(N)ncnc32)[C@H](O)[C@@H]1O  -2.71%
48. N#CC1=C(SCc2ccc(C#N)cc2)N=C(N)C(c2nc(-c3ccccc3)cs2)C12CCCCC2 (stereo unspecified)  -3.05%
49. O=[N+]([O-])c1c(NCCO)cc(Sc2nc3ccccc3s2)c2nonc12  -3.18%
50. COC(=O)c1scc(-c2ccc(C)cc2)c1S(=O)(=O)Nc1cc(Cl)c(OC)cc1OC  -3.69%
51. COc1ccccc1CNC(=O)CCCCn1c(=O)c2ccccc2n(CC(=O)Nc2cc(Cl)ccc2C)c1=O  -4.31%
52. O=C1CCC[C@@H]2C[C@@]3(C[C@@H]4CCN1[C@H]24)Nc1ccccc1NC3=NCc1ccccc1  -4.8%
53. O=C(Nc1ccccn1)C1CCN(S(=O)(=O)c2ccc3c(c2)OCCO3)CC1  -5.52%
54. COc1ccc(NC(=O)C2(C)Cc3c(-c4cccc(NC(C)=O)c4)ccnc3O2)cc1OC (stereo unspecified)  -7.13%
55. COc1ccc2c(C)c(CCC(=O)NCc3ccc(OC)c(OC)c3)c(=O)oc2c1  -7.69%
56. CCCNC(=O)C1(C)CCN1C(=O)Cc1ccc(-c2ccccc2)cc1 (stereo unspecified)  -9.32%
57. Cc1ccc(Cc2c(-c3ccco3)nc3ccc(Cl)cn23)cc1  -9.86%
58. COC(=O)c1ccc(CN2C(=O)C(Cc3ccccc3)ON=C2c2ncccc2C)o1 (stereo unspecified)  -9.92%
59. CSc1ccc(CN2CCC2(C)C(=O)NCc2ccccc2Br)cc1 (stereo unspecified)  -11.6%
60. COc1ccc(NC(=O)CCC(=O)Nc2cc(OC)c(NC(=O)c3ccco3)cc2OC)c(OC)c1  -11.7%
61. O=S(=O)(c1ccc(SCc2ccccc2)nc1)N1CCCCCC1  -12.3%
62. Cn1nnc2c(N3CCN(c4ccccc4)CC3)ncnc21  -12.8%
63. CCCCCNC(=O)C1C(=O)Nc2ccccc2C(=O)N1C(C)(C)C (stereo unspecified)  -14.7%
64. CC(C)n1ncc2c(C(=O)Nc3ccc(CC#N)cc3)cc(C3CC3)nc21  -15.1%
65. CC1(C(=O)NS(=O)(=O)c2ccc(C#N)cc2)CCN1C(=O)c1ccc(C2CCCCC2)cc1 (stereo unspecified)  -15.4%
66. O=C(OCc1ccccc1)N1CCC2CC1c1ccc(-c3ccc4c(c3)OCO4)cc12 (stereo unspecified)  -16%
67. CCOC(=O)C1=CC[C@@H](c2ccccc2)N(S(=O)(=O)c2ccc(C)cc2)[C@H]1c1cccc(OC)c1  -19.1%
68. CCN(CCO)C(=S)Nc1cc(C(=O)OC)ccc1C(=O)OC  -19.1%
69. Nc1ccc(C(=O)N2CCN(S(=O)(=O)c3ccc(Cl)cc3)CC2)cc1[N+](=O)[O-]  -19.1%
70. CCCNC(=O)C1CC(=O)N(c2ccc(OCc3ccccc3)cc2)C1 (stereo unspecified)  -19.5%
71. O=C(COc1ccc(S(=O)(=O)N2CCCC2)cc1[N+](=O)[O-])N1CCCCC1  -20.5%
72. C=CCn1c(CCc2ccc(OC(C)C)cc2)n[nH]c1=S  -20.5%
73. Oc1cccc(/C=N/Nc2ccc(Cl)nn2)c1O  -22.1%
74. O=C(CCCN1C(=O)C(c2ccccc2)Oc2cccnc21)Nc1ccccc1Br (stereo unspecified)  -25.5%
75. CCc1cc(C(=O)N(CC)CC(=O)Nc2c(F)cccc2F)sc1C  -25.8%
76. O=S(=O)(Nc1ccc2nc(N3CCOCC3)sc2c1)c1ccccc1  -27.7%
77. CCCCNC(=O)CSc1nc2ccc(NC(=O)CSc3nnc(COc4ccccc4C)n3C)cc2s1  -28.6%

With `COc1ccc(OCCNC(=O)c2cc(C3CC3)nc3c2cnn3C(C)C)cc1` the Potency was 8.2 µM (active).
For `O=C(Nc1ccccn1)C1CCN(S(=O)(=O)c2ccccc2)CC1`, the Potency was 18.4 µM (active).
For `O=[N+]([O-])c1cc(S(=O)(=O)N2CCCC2)ccc1NN=C1CCCC1`, the Potency was 16.4 µM (active).
With `CC(C)c1ccc(S(=O)(=O)Nc2ccc(O)c(Sc3nc4ccccc4s3)c2)cc1` the Potency was 16.4 µM (active).
With `CC(C)Oc1ccc(CCc2n[nH]c(=S)n2Cc2ccccc2)cc1` the Potency was 16.4 µM (active).
With `Nc1nnc(SCC(=O)Nc2ccc3nc(SCC(=O)Nc4ccccc4)sc3c2)s1` the Potency was 23.1 µM (active).
With `CCc1ccc(NC(=O)c2ccc(Cn3cc([N+](=O)[O-])cn3)cc2)cc1` the Potency was 4.61 µM (active).
For `Oc1c(Br)cccc1/C=N/Nc1c(F)c(F)c(F)c(F)c1F`, the Potency was 25.9 µM (active).
In the case of `CCCN(CCC)C(=S)Nc1cc(C(=O)OC)ccc1C(=O)OC`, the Potency is reported as 20.6 µM (active).
For `CC1CCN(C(=O)c2ccc(S(=O)(=O)Cc3cc(F)ccc3F)c([N+](=O)[O-])c2)CC1`, the Potency was 14.6 µM (active).
For `O=S(=O)(c1ccc(SCc2ccc(Br)cc2)nc1)N1CCOCC1`, the Potency was 13 µM (active).
In the case of `O=C(CC(O)(C(F)(F)F)C(F)(F)F)Nc1ccc(Cl)c(Cl)c1`, the Potency is reported as 3.26 µM (active).
With `CCOC(=O)N1CCC(NC(=O)c2ccc3nc(N4CCOCC4)sc3c2)CC1` the Potency was 3.66 µM (active).
In the case of `COc1cc(C(=O)OC(C)C(=O)NCC2CCCCC2)cc(NC(=O)c2ccco2)c1OC` (stereo unspecified), the Potency is reported as 20.6 µM (active).
With `CC(C)CC(=O)N=C1SC2CS(=O)(=O)CC2N1CCc1ccccc1` (stereo unspecified) the Potency was 13 µM (active).
In the case of `Cc1ccc(F)cc1NC(=O)N1CCCN(c2ccc(C(F)(F)F)cn2)CC1`, the Potency is reported as 20.6 µM (active).
For `COc1cc2c(cc1OC)CN(C(=O)c1cc(=O)c3ccccc3o1)CC2`, the Potency was 2.91 µM (active).
For `CNC(=S)N1N=C(c2ccccc2)CC1c1ccc(Br)cc1` (stereo unspecified), the Potency was 11.6 µM (active).
For `N#CC1=C(SCc2ccccc2)NC(=O)C(C#N)C12CCCC2` (stereo unspecified), the Potency was 14.6 µM (active).
